Records with an inconclusive call do not appear. Active and inactive are the calls of the source. The calls were made as follows: active = hit-call score of the fitted dose curve at least 0.9, where 1 is the maximum; inconclusive = response in the unintended direction; inactive = score below 0.9.
What was measured:
[1] = TOX21_p53_BLA_p2_viability: Viability Assessment in the Tox21 HCT-116 p53 Agonism Beta-lactamase Assay, Phase 2 (AID 2283591);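 also: actives lower the ATP signal meaning cytotoxicity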
Method in brief: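 HCT116 p53-bla cells, 4000/well, dosed after 5 h plating (217-fold dilution of DMSO stocks) and incubated 16 h at 37C. Viability taken as cellular ATP by CellTiter-Glo luminescence after 30 min RT; signal loss marks cytotoxicity.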

[2] = biological target: Cellular tumor antigen p53 (Homo sapiens) (UniProt P04637); assay: TOX21_p53_BLA_p2_ratio: Tox21 HCT-116 p53 Agonism Beta-lactamase Assay, Ratio, Phase 2 (AID 2283592)
Method in brief: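 An inducible beta-lactamase reporter in HCT116 cells signals p53 pathway activation. After 16 h chemical exposure at 37C, cells load CCF4-AM substrate for 2 h at room temperature; activity is the cleaved/uncleaved emission ratio relative to DMSO.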

[3] = TOX21_p53_BLA_p3_viability: Viability Assessment in the Tox21 HCT-116 p53 Agonism Beta-lactamase Assay, Phase 3 (AID 2283593);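 also: cells exposed to compound for 16 h before reading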
Method in brief: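 HCT116 cells, 4000/well, dosed 5 h after plating by pin transfer (217-fold dilution from DMSO stock) and incubated 16 h at 37C, 5% CO2. Viability read as ATP luminescence with CellTiter-Glo after 30 min at room temperature.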

[4] = biological target: Cellular tumor antigen p53 (Homo sapiens) (UniProt P04637); assay: TOX21_p53_BLA_p3_ratio: Tox21 HCT-116 p53 Agonism Beta-lactamase Assay, Ratio, Phase 3 (AID 2283596)
Method in brief: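 HCT116 p53-bla cells (4000/well) given compound in DMSO (217-fold dilution) after 5 h, incubated 16 h at 37C. CCF4-AM substrate 2 h at room temperature; 460/530 nm emission ratio, gain fitted against DMSO.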

[5] = biological target: Cellular tumor antigen p53 (Homo sapiens) (UniProt P04637); assay: TOX21_p53_BLA_p5_ratio: Tox21 HCT-116 p53 Agonism Beta-lactamase Assay, Ratio, Phase 5 (AID 2283599)
Method in brief: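 HCT-116 p53-bla cells (4000/well) plated 5 h, dosed with compound (217-fold DMSO dilution) for 16 h at 37 C; CCF4-AM substrate 2 h at room temperature. Activity is the 460/530 nm emission ratio (405 nm excitation), fitted in gain-of-signal direction versus DMSO.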

[6] = TOX21_p53_BLA_p5_viability: Viability Assessment in the Tox21 HCT-116 p53 Agonism Beta-lactamase Assay, Phase 5 (AID 2283600)
Method in brief: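 Counter-readout for cytotoxicity: ATP-dependent luminescence from CellTiter-Glo, read in the beta-lactamase wells after 30 min at RT, following a 16 h compound exposure at 37C.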

Measured: outcome

Sequence of Cellular tumor antigen p53 (Homo sapiens) (P04637 whole entry, looked up): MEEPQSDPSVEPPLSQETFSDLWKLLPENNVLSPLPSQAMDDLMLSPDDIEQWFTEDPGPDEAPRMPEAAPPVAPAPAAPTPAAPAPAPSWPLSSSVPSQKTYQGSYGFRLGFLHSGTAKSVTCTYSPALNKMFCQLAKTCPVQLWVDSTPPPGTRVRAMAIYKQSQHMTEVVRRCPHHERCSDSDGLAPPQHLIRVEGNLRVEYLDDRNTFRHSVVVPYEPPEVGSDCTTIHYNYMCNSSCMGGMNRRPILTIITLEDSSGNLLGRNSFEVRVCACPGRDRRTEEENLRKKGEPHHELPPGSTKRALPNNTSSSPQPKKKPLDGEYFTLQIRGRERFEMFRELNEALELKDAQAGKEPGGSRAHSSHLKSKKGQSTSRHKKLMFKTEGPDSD

CCCNC(C)C(=O)Nc1ccccc1C (configuration not stated)
not listed: [6]
inactive: all other assays above

O=C1Nc2ccccc2C1=O
inactive: all assays above

Cc1ccccc1C#N
not listed: [6]
inactive: all other assays above

O=C(O)C(Cc1cc(I)c(O)c(I)c1)c1ccccc1 (configuration not stated)
not listed: [6]
inactive: all other assays above

CN(C)CCOCCN(C)CCO
not listed: [6]
inactive: all other assays above

Cc1occc1SSc1ccoc1C
inactive: all assays above

CC(C)(c1ccc(Oc2ccc3c(c2)C(=O)OC3=O)cc1)c1ccc(Oc2ccc3c(c2)C(=O)OC3=O)cc1
not listed: [6]
inactive: all other assays above

— PubChem BioAssay (EPA / NIEHS)
